Reference: PubChem BioAssay (NCATS)
“And” between values parts separate entries of the source, which are not always exact repeats. Identical values can stand only once. Results filed as inconclusive are left out. The source made the active and inactive calls. Calls come from the whole dose curve; as a rule, active = well fitted cell-killing curve with a large enough effect; inconclusive = small, poorly fitted or top-dose-only effect; inactive = flat fitted curve, though single readings scatter.

Assay: Cell Viability - NIH 3T3 (AID 541); note: nearly all actives have a fitted effect of over 25% in size;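 for activity change, negative = cytotoxicity: plate controls were DMSO alone for no effect and tamoxifen positive control for full effect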
Settings: NIH 3T3 cell viability, qHTS; activity change, negative = cytotoxicity: at 92.2 µM (top of the series)
From the text: NIH Chemical Genomics Center [NCGC]
NIH Molecular Libraries Screening Centers Network [MLSCN]
National Institutes of Environmental Health Sciences [NIEHS]
National Toxicology Program [NTP]
We have developed a 1536-well cell-based assay for quantitative high throughput screening (qHTS) against a number of cell lines to determine in vitro cytotoxicity of small molecules. This particular assay uses the NIH 3T3 fibroblast cell line which is established from NIH Swiss mouse embryo.
NCGC Assay Protocol Summary:
The CellTiter-Glo luminescent cell viability assay (Promega) is a homogeneous method to measure the number of viable cells in culture. The end point readout of this assay is based on quantitation of intracellular ATP, an indicator of metabolic activity, using the luciferase reaction. Luciferase catalyzes the oxidation of beetle Luciferin to oxyluciferin and light in the presence of ATP. The luminescent signal is proportional to amount of ATP present.
Using the CellTiter-Glo luminescent cell viability assay, the amount of cellular ATP was measured in the NIH 3T3 cell line with complete culture medium following compound treatment for 40 hours. The assay was performed in opaque white Kalypsys 1536-well plates. In the screen, tamoxifen and doxorubicin were used as positive controls. Library compounds were measured for their ability to cause acute toxicity in the cell line, as reflected by a decrease in intracellular ATP levels, in a concentration-dependent manner. […] AC50 values were determined from concentration-response data modeled with the standard Hill equation.
qHTS protocol for CellTiter Glo NIH 3T3 cellular assay
[Step] [Parameter] [Value] [Description]
1. Reagent; 5 uL; 1000 NIH 3T3 cells/well
2. Time; 5 hr; 37 °C incubation
4. Controls; 23 nL; Tamoxifen 0.34 uM to 100 uM & Doxorubicin 0.02 nM to 100 uM
5. Time; 40 hr; 37 °C incubation
6. Reagent; 5 uL; CellTiter Glo reagent
7. Time; 20 min; Room Temperature
8. Detection; Luminescence; Viewlux plate reader
Keywords: cell viability, cytotoxicity, NIH 3T3 cell line, luminescence, NTPHTS, NTPHTS_NCGC, NIEHS, EPA, DSSTox, MLSMR, MLSCN, NIH Roadmap, qHTS, NCGC
Potency is the fitted concentration of half-maximal effect.

Compound | Potency | activity change, negative = cytotoxicity
CCCCCCCCn1sccc1=O | 12.6 µM (active) | 
O=[N+]([O-])C(Br)Br | 31.6 µM (active) | 
CC(C)CC(C)Nc1ccc(Nc2ccccc2)cc1 (configuration not stated) |  | -113% (active)
C(=NC1CCCCC1)=NC1CCCCC1 | 1 µM (active) | 
c1ccc2cc3c(cc2c1)-c1cccc2cccc-3c12 | inactive | 
CC(=O)[O-].CC(=O)[O-].O.O.[Cd+2] |  | -127% (active)
O=C(CCl)c1ccccc1 | 15.8 µM (active) | 
Clc1ccc(C(c2ccc(Cl)cc2)C(Cl)Cl)cc1 | inactive | 
Oc1c(Br)c(Br)c(Br)c(Br)c1Br | inactive | 
O=C1C2(Cl)C3(Cl)C4(Cl)C(Cl)(Cl)C5(Cl)C3(Cl)C1(Cl)C5(Cl)C24Cl (configuration not stated) |  | -136% (active) and -122% (active)
CN(C)c1ccc(N=O)cc1 | 12.6 µM (active) | 
N#CSCSC#N | 10 µM (active) | 
O=C(O)C1C(C(=O)O)C2(Cl)C(Cl)=C(Cl)C1(Cl)C2(Cl)Cl (configuration not stated) | inactive | 
[Cd+2].[Cl-].[Cl-] |  | -132% (active)
O=[N+]([O-])c1cc(C(F)(F)F)cc([N+](=O)[O-])c1Cl |  | -150% (active)
FC(F)(F)c1ccc(Cl)cc1 | inactive | 
OC(c1ccc(Cl)cc1)(c1ccc(Cl)cc1)C(Cl)(Cl)Cl | inactive | 
[CH3][Hg][Cl] | 0.0316 µM (active) | 
C#CCO | inactive | 
N#CC(Cl)Cl | inactive | 
C[C@@H]1CC[C@@]2(OC1)O[C@H]1[C@@H](O)[C@H]3[C@@H]4CC[C@H]5C[C@@H](O[C@@H]6O[C@H](CO)[C@H](O[C@@H]7O[C@H](CO)[C@@H](O)[C@H](O[C@@H]8OC[C@@H](O)[C@H](O)[C@H]8O)[C@H]7O[C@@H]7O[C@H](CO)[C@@H](O)[C@H](O[C@@H]8O[C@H](CO)[C@@H](O)[C@H](O)[C@H]8O)[C@H]7O)[C@H](O)[C@H]6O)[C@H](O)C[C@]5(C)[C@H]4CC[C@]3(C)[C@H]1[C@@H]2C | 31.6 µM (active) | 
ClC1=C(Cl)C2(Cl)C3C(Cl)C(Cl)CC3C1(Cl)C2(Cl)Cl (configuration not stated) | inactive | 
